# PubChem BioAssay (NCATS)
# Results filed as inconclusive are left out. Entries that show only a call come without a potency. Calls of active or inactive are those of the source. The call rests on the fitted dose curve; in most records, active means well fitted cell-killing curve with a large enough effect; inconclusive means small, poorly fitted or top-dose-only effect; inactive means flat fitted curve, though single readings scatter.
# Assay: qHTS assay to identify small molecule inhibitors of chordoma cells - UCH-2 (AID 1259356)
# Conditions: UCH-2 chordoma viability, CellTiter-Glo ATP luminescence, 48 h; series mostly up to 46.1 µM
# Text: NIH Chemical Genomics Center [NCGC]
# Chordoma is a rare and slow growing tumor that can occur anywhere along the spine, from the base of the skull to the tailbone. Current treatment options for chordoma is surgery and radiation therapy for those who are not candidates for surgery. But chordomas tend to return in the same location or surrounding areas of the original tumor after surgery and/or radiation. Chemotherapy can slow down the progression of the tumor. As chordoma is slow growing, the general cytotoxic agents that kill fast growing cells are ineffective, and some patients have been reported to respond to molecularly targeted drugs.
# NCATS Pharmaceutical Collection (NPC) containing approximately 3000 clinically approved and investigational drugs were used to screen at 15 concentrations in a chordoma cell lines, UCH-2, to identify small molecule compounds that can inhibit chordoma cell growth.
# NCGC Assay Protocol Summary:
# Human chordoma cell line UCH-2 was dispensed at 800 per well in 4uL of culture medium into white solid bottom 1536-well plates (Corning Life Sciences, Corning, NY) using a Multidrop Combi (Thermo Scientific, Waltham, MA) dispenser. The assay plates were incubated at 37 C and 5% CO2 for an overnight, and then 23nL of compounds dissolved in DMSO and positive control were transferred using a Pintool station (Wako, San Diego, CA). Compound treatment was followed by the addition of 1uL of the combination compounds (1uM Auranofin, 500nM each of Camptothecin, Doxorubicin, Rubitecan, and Topotecan) and assay medium to each well of the assay plates using Flying Reagent Dispenser (FRD, Aurora Discovery, San Diego, CA). The assay plates were incubated at 37 C and 5% CO2 for 48hr. Then 5uL of CellTiter-Glo reagent (Promega Corporation, Madison, WI) was added to each well of the assay plates using FRD. After 30min incubation at room temperature, the luminescence signal was quantified using a ViewLux plate reader (PerkinElmer, Shelton, CT).
# Potency means the concentration at half of the fitted maximal effect.
row,SMILES,Potency
1,Cc1ccccc1OCC(O)CO (stereo not given),inactive
2,NC(N)=NCc1cccc(I)c1,inactive
3,O=C(O)P(=O)(O)O,inactive
4,NS(=O)(=O)c1cc(C(=O)O)cc(N2CCCC2)c1Oc1ccccc1,inactive
5,NC1CCN(c2nc3c(cc2F)c(=O)c(C(=O)O)cn3-c2ccc(F)cc2F)C1 (stereo not given),inactive
6,CCc1oc2ccccc2c1C(=O)c1cc(Br)c(O)c(Br)c1,inactive
7,Nc1ccc(C(=O)NCC(=O)O)cc1,inactive
8,CC(C(=O)O)c1cccc(Oc2ccccc2)c1 (stereo not given),inactive
9,Cc1ccc2c(Br)cc(Br)c(O)c2n1,inactive
10,Nc1ccc(S(=O)(=O)Nc2cnc3ccccc3n2)cc1,inactive
11,CC(=O)NCCCCCC(=O)O,inactive
12,CCN(CC)CCOc1ccccc1C(=O)CCc1ccccc1,inactive
13,NC(=O)C1(N2CCCCC2)CCN(CCCC(=O)c2ccc(F)cc2)CC1,inactive
14,NS(=O)(=O)Cc1noc2ccccc12,inactive
15,C#C[C@]1(O)CC[C@H]2[C@@H]3CCC4=CC(=O)CC[C@@H]4[C@H]3CC[C@@]21CC,inactive
16,CCCN(CCc1cccs1)[C@H]1CCc2c(O)cccc2C1,inactive
17,O=C(O)C(Cc1cc(I)c(O)c(I)c1)c1ccccc1 (stereo not given),inactive
18,CCN1CCCC(OC(=O)C(c2ccccc2)c2ccccc2)C1 (stereo not given),inactive
19,CN1CCN(C2=Nc3ccccc3Sc3ccc(Cl)cc32)CC1,inactive
20,CNCCc1ccccn1,inactive

row,SMILES,Potency
1,O=C(Nc1ccccc1)OCC(CN1CCCCC1)OC(=O)Nc1ccccc1 (stereo not given),inactive
2,Cc1nc(-c2ccc(Cl)cc2)oc1COC(C)(C)C(=O)O,inactive
3,CCCCCCCCNC(C)C(O)c1ccc(SC(C)C)cc1 (stereo not given),inactive
4,C[C@@]12C(=O)OC(=O)[C@]1(C)C1CCC2O1,698 nM (active)
5,NC(=S)N/N=C/c1cccnc1,inactive
6,CN(C)CCOC(=O)C(c1ccccc1)C1(O)CCCC1 (stereo not given),inactive
7,FC(F)(F)C(F)(F)C(F)(F)C(F)(F)C(F)(F)C(F)(F)C(F)(F)C(F)(F)Br,inactive
8,Nc1ccc(S(=O)(=O)NCc2ccccc2)cc1,inactive
9,CCCCCCCCOc1ccc(C(=O)c2ccccc2)c(O)c1,inactive
10,CCN(CC)CCOC(=O)C1(c2ccccc2)CCCC1,inactive
11,CC1(C)OC[C@@H]2O[C@@]3(C(=O)O)OC(C)(C)O[C@H]3[C@@H]2O1,inactive
12,CC[C@H](c1ccc(O)cc1)[C@@H](CC)c1ccc(O)cc1,inactive
13,CC(C)(C)NCC(O)COc1cccc2c1C[C@H](O)[C@H](O)C2 (stereo not given in full),inactive
14,CN1CCN(CCC(=O)N2c3ccccc3Sc3ccc(C(F)(F)F)cc32)CC1,inactive
15,Cc1cc2c(OCC(CNC(C)(C)C)OC(=O)c3ccccc3)cccc2[nH]1 (stereo not given),inactive
16,CCOc1ccccc1OCCN[C@H](C)Cc1ccc(OC)c(S(N)(=O)=O)c1,inactive
17,CC(C)n1c(/C=C/[C@@H](O)C[C@@H](O)CC(=O)O)c(-c2ccc(F)cc2)c2ccccc21,inactive
18,CCc1ccc(C(=O)C(C)CN2CCCCC2)cc1 (stereo not given),inactive
19,CC(=O)Nc1ncc([N+](=O)[O-])s1,inactive
20,CCCCC(CC)CN1CN(CC(CC)CCCC)CC(C)(N)C1 (stereo not given),inactive
